# Assay results as given in publication PMC4336329 (PLoS ONE, 2015).
# Out of some 310,000 compounds screened, about 14,000 (4.5%) showed an effect of 50% or more. Effects have a minus sign here. The list comes from a sample in which strong results are over-represented; it also holds similar structures and randomly drawn compounds. Where a SMILES comes first, the peptide text is derived from it. The star is where a group is joined. Cbz = O=C(OCc1ccccc1)*
# Molecular target: human ether-à-go-go-related gene (hERG) potassium channel (human, UniProt Q12809)
# Assay: primary screen, population patch clamp on CHO cells stably expressing hERG; higher = less effect of the substance
# 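Also: peak tail current of the secondary pulse compared with the same well before compound.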
# human ether-à-go-go-related gene (hERG) potassium channel, sequence (Q12809 whole entry, looked up): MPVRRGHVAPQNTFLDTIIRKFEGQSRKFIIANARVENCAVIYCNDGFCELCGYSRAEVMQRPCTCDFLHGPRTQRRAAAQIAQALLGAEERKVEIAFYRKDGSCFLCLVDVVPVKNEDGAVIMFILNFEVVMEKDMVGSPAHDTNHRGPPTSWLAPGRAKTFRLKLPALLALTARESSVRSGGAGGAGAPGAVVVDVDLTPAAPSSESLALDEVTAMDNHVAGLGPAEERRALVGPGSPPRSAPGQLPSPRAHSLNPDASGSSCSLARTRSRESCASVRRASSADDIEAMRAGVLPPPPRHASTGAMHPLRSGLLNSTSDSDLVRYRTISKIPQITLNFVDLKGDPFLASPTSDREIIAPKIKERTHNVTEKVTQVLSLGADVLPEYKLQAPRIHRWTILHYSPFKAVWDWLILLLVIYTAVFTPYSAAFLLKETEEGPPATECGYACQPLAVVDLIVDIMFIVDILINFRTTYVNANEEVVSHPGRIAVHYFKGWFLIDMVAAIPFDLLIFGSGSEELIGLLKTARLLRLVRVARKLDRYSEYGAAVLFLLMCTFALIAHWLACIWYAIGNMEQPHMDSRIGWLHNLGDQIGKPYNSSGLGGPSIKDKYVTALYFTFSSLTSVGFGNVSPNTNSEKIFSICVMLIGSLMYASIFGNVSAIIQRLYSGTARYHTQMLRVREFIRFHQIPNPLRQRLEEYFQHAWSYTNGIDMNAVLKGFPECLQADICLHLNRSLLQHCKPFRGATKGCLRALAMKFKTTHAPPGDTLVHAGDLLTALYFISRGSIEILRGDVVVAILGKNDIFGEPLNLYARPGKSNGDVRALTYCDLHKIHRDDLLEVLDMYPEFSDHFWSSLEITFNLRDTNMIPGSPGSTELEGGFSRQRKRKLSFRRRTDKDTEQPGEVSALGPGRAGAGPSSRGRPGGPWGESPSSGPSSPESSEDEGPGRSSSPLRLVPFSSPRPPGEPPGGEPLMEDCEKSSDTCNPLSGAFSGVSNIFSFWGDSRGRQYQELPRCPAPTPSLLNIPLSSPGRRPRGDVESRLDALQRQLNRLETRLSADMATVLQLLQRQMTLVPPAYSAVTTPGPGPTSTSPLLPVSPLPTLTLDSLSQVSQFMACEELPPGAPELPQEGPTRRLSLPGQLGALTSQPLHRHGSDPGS
row,SMILES,"hERG current change (%, negative = inhibition) at 10uM"
1,O=C(N/C(=C\c1ccccc1)C(=O)N1CCOCC1)c1ccccc1Br,17.9%
2,Cc1ccc(S(=O)(=O)Nc2ccc(S(=O)(=O)Nc3cc(C)nc(C)n3)cc2)cc1,23.3%
3,OC(COc1ccc(OCC(O)CN2CCCCC2)cc1)CN1CCCCC1 (stereo not shown),15.9%
4,O=C(c1cccc([N+](=O)[O-])c1)N1CCN(c2cccc(Cl)c2)CC1,-57.4%
5,Cc1ccc(C(=O)N/C(=C\c2ccccc2)C(=O)NCCCn2ccnc2)cc1,-84.8%
6,Cc1ccc(C2CC(=O)C=C(O)C2)cc1 (stereo not shown),3.29%
7,CCn1cc(Cl)c(C(=O)Nc2nc3ccccc3n2CCN2CCCCC2)n1,-65.5%
8,O=C(NN1C(=O)c2ccccc2NC1c1ccoc1)c1ccc([N+](=O)[O-])cc1 (stereo not shown),-41.8%
9,O=C(NCCS(=O)(=O)N1CCN(c2ccccc2F)CC1)c1ccc(Cl)cc1,-55.5%
10,CN(CC(=O)Nc1ccc(Cl)c(C(F)(F)F)c1)C(=O)C1CCC1,-14.8%
11,Cc1ccc(C2=Nc3ccccc3N=C(c3ccc([N+](=O)[O-])cc3)C2)c(O)c1,-3.53%
12,Cc1cc(Cl)c2oc(C(=O)N3CCN(c4ccncc4)CC3)c(C)c2c1,-75.9%
13,COc1ccc(Cc2nnc(NC(=O)Nc3ccc(C)cc3)s2)cc1OC,10.2%
14,Oc1ccccc1C1=Nc2ncnn2C(c2ccccc2)C1 (stereo not shown),-16.6%
15,O=C(CNC(=O)c1ccccc1)Oc1cccc(Cl)c1,17.8%
16,COC(=O)C1=C(c2ccc(F)cc2OCc2ccccc2)C[C@@H]2CC[C@H]1N2C(=O)NCCO,3.42%
17,CN(C)C(=S)Nc1ccc2ccccc2c1,11.2%
18,O=C1CS/C(=N/N=C/c2ccccc2)N1Cc1ccco1,1.4%
19,O=C(N[C@@H](c1ccccc1)[C@@H]1C[C@H]1C(=O)O)OCc1ccccc1,15.1%
20,Brc1ccc(CSc2nnc3ccccn23)cc1,-18.7%
21,CC1(C)CC2CC(C)(CN2C(=O)c2ccc([N+](=O)[O-])cc2)C1 (stereo not shown),-62.4%
22,COc1ccc(CN2CCN(C3CCC3)CC2CCO)c(F)c1 (stereo not shown),9.71%

row,SMILES,"hERG current change (%, negative = inhibition) at 10uM"
1,COc1ccc(NC(=S)NC23CC4CC(CC(C4)C2)C3)cc1OC,3.45%
2,O=C(O)Cn1nnc2ccccc21,-3.4%
3,O=C(c1ccco1)N1CCN(Cc2nnc(-c3ccccc3F)o2)CC1,9.67%
4,Cc1cccc(NS(=O)(=O)c2ccc(C(=O)NCC(c3ccco3)N3CCCCC3)cc2)c1C (stereo not shown),-55.6%
5,Cc1ccc(S(=O)(=O)Nc2ccc3c(c2)nc(CN2CCCC2)n3C)cc1,-46.5%
6,COc1ccc(C(CNC(=O)c2cc3ccccc3cc2O)N2CCOCC2)cc1 (stereo not shown),-3.36%
7,Cc1cc(C(=O)NC2CCCN(Cc3ccc(Cl)cc3)C2)no1 (stereo not shown),-34.6%
8,CN(CC1CCN(CCc2cccc(C(F)(F)F)c2)CC1)C(=O)c1ccc(F)cc1F,-69.9%
9,Cc1ccc(N2CC(C(=O)Nc3ccc(S(=O)(=O)N4CCCC4)cc3)CC2=O)cc1C (stereo not shown),6.52%
10,O=C1c2ccccc2C(=O)N1CCCn1c(=O)oc2ccccc21,11.4%
11,NS(=O)(=O)c1ccc(CCNC(=O)Nc2ccc(Cl)c(Cl)c2)cc1,15.3%
12,CCOc1cc(/C=C2\C(=O)N(c3nc(-c4ccc(Br)cc4)cs3)N=C2c2ccccc2)ccc1O,4.44%
13,COc1ccccc1OCCNC(=O)c1cc([N+](=O)[O-])cc([N+](=O)[O-])c1,12.2%
14,Cc1cc(C)c(C(N)=O)c(Nc2ccc3c(c2)OCCO3)n1,0.162%
15,O=C(Nc1cc(S(=O)(=O)N2CCOCC2)ccc1-n1cncn1)c1ccc(Cl)cc1,-50.4%
16,COc1cccc(OCc2cc(C(=O)N3CCN(C(C)=O)CC3)no2)c1,-1.97%
17,O=C(Nc1cccc(F)c1)N1CCC(n2c(=O)[nH]c3ccccc32)CC1,-19%
18,Cc1nc2cc(-c3ccccc3)nn2c(C)c1CCC(=O)N1CCC2(CC1)OCCO2,-47.2%
19,Cc1ccc(NS(=O)(=O)c2c(C)noc2C)cc1,-55.1%
20,Nc1c(Cl)c(Cl)nc(C(=O)OCC(=O)NCc2ccccc2)c1Cl,-18.2%
21,O=C(NCC1CCCO1)c1ccc(Oc2ccc([N+](=O)[O-])cc2Cl)cc1 (stereo not shown),-41.6%
22,CN1CCN(CCn2c(=S)[nH]c3ccccc3c2=O)CC1,6.07%

row,SMILES,"hERG current change (%, negative = inhibition) at 10uM"
1,O=C(NC(=S)Nc1ccccc1F)c1ccc(Br)o1,8.98%
2,O=C(NC1CC2CCC(C1)N2Cc1ccccc1)c1ccccc1Br (stereo not shown),-20.1%
3,O=C(CN1CCOCC1)Nc1ccccc1Cl,-8.73%
4,O=C(NCC1CCCN(C(=O)c2cccnc2)C1)c1ccc(-c2ccccc2)cc1 (stereo not shown),-26.8%
5,O=C(CSc1nc2ccccc2c(=O)n1-c1ccccc1)NCc1ccc2c(c1)OCO2,3.23%
6,CCOc1ccccc1C1CC(=O)Nc2cc3c(cc21)OCCO3 (stereo not shown),-2.02%
7,CCOC(=O)c1[nH]c(C)c(C(=O)OCCN2C(=O)c3ccccc3C2=O)c1C,-1.16%
8,COc1ccccc1CC(=O)N1CCCC(CCC(=O)NCc2ccccc2F)C1 (stereo not shown),2.97%
9,CCCCCCCCCC(=O)N[C@H](CN1CCOCC1)[C@H](O)c1ccccc1.Cl,-16.6%
10,CCOC(=O)N1CCN(Cc2cn[nH]c2-c2cc3ccccc3o2)CC1,-34.4%
11,COC(=O)C(C)Oc1cc(C)cc2oc(=O)c3c(c12)CCC3 (stereo not shown),-12.7%
12,O=C(c1ccc(F)cc1)C1CCN(C(=O)c2ccccc2)CC1,-9.13%
13,CCOC(=O)C1=C(CSc2n[nH]c(N)n2)NC(=O)NC1C (stereo not shown),3.79%
14,O=C(C1=C(O)C(=O)N(CCN2CCOCC2)C1c1ccc(Cl)cc1)c1cc2ccccc2o1 (stereo not shown),10.3%
15,NC(=O)C1CCN(C(=O)CN(C2CCCCC2)S(=O)(=O)c2ccc(F)cc2)CC1,-13.4%
16,COc1ccc(C(=O)NC2CCN(CC(=O)NCc3ccccc3)CC2)cc1,-24.4%
17,Cc1cc(C(=O)CSc2nc(N)cc(=O)[nH]2)c(C)n1-c1ccc(OC(F)F)cc1,-1.41%
18,CC(C)C[C@H](NC(=O)c1nc[nH]c1C(=O)NCc1ccccc1)C(=O)OCc1ccccc1,-7.88%
19,Cc1ccccc1C(=O)NC1CCN(Cc2nnnn2Cc2ccccc2)CC1,-47.8%
20,O=C(CSc1nnc2scc(-c3ccc(Cl)cc3)n12)NCc1ccco1,-15.9%
21,CCN(CC)CCN1C(=O)c2ccccc2NC1c1cccc(F)c1 (stereo not shown),-68.2%
22,COc1cccc(NC(=O)CN2CCC(C)CC2)c1,1.52%

row,SMILES,"hERG current change (%, negative = inhibition) at 10uM"
1,Cc1cccc(-n2nnc(C(=O)NCc3ccco3)c2N)c1,-10.2%
2,COc1ccc2cc3cc(C(=O)NCCN4CCN(Cc5ccccc5)CC4)oc3nc2c1,-71.8%
3,CCOc1ccc(/C=N/NC(=O)CN2CCCCC2)cc1OCC,11%
4,COC(=O)c1[nH]c2ccc(C)cc2c1NC(=O)C(C)N1CCN(C2CCCCC2)CC1 (stereo not shown),-77%
5,CCn1c(-c2ccc(N)cc2)nc2ccccc21,4.21%
6,O=C(c1ccccc1)N1CCN(C(=O)c2ccccc2)C1c1ccccc1,4.53%
7,COc1ccc(C(=O)Cn2nnc(-c3ccccc3NC(=O)C3CCCCC3)n2)cc1,2.23%
8,COc1ccc(CCNC(=O)COC(=O)C2CCCCC2)cc1,7.11%
9,Cc1ccc(-n2c(SCC(=O)O)nc3c(sc(=S)n3-c3ccc(C)c(C)c3)c2=O)cc1,14%
10,O=C(O)CCC(NC(=O)C1CCCN1C(=O)OCc1ccccc1)C(=O)O (stereo not drawn) (Cbz-Pro-Glu-OH; configuration not given here),14%
11,O=C(c1cc2ccccc2o1)N1CCN(C/C=C/c2ccccc2)CC1,-62.2%
12,COCCCn1c(=O)c2sccc2n2c(CCCC(=O)N(C)Cc3ccco3)nnc12,-22.8%
13,CCCCOc1ccc(C(=O)N/C(=C/C=C/c2ccccc2)C(=O)N2CCOCC2)cc1,-5.66%
14,CCCCN(CC)Cc1c(C)[nH]c2c(ccc3ccccc32)c1=O,-74.3%
15,O=C(NCC(c1cccs1)N1CCOCC1)C1CCN(S(=O)(=O)c2c(Cl)cccc2Cl)CC1 (stereo not shown),-27.3%
16,O=C(c1cccc(S(=O)(=O)NCCOc2ccccc2)c1)N1CCN(c2ncccn2)CC1,-37.6%
17,CC(=O)c1c(C)nn(CC(=O)NC2CCCN(Cc3ccc(CC(C)C)cc3)C2)c1C (stereo not shown),-73.4%
18,CCCCN(C)Cc1c(C)[nH]c2ccc(Cl)cc2c1=O,-55.3%
19,COc1ccc(NC(=O)CSC2=NC(=O)CC(C)=N2)cc1,15.1%
